Potency and affinity values are given separately.
target: Kelch-like ECH-associated protein 1 (Homo sapiens) + Nuclear factor erythroid 2-related factor 2 (Homo sapiens) (UniProt Q14145+Q16236); assay: Keap1-Nrf2 protein-protein interaction inhibitors, dose response, biochemical, fluorescence polarization, cherry-picked samples (AID 588683); details: Keap1/Nrf2 peptide fluorescence polarization, plate reader; series mostly up to 26 µM; activity change, negative = inhibition: at the top concentration;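 also: Kelch domain of Keap1 binding a fluorescein-labelled 9mer Nrf2 peptide; more negative means stronger inhibition of peptide binding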
Sequence (Q14145 whole entry, looked up, the tested form may be a part): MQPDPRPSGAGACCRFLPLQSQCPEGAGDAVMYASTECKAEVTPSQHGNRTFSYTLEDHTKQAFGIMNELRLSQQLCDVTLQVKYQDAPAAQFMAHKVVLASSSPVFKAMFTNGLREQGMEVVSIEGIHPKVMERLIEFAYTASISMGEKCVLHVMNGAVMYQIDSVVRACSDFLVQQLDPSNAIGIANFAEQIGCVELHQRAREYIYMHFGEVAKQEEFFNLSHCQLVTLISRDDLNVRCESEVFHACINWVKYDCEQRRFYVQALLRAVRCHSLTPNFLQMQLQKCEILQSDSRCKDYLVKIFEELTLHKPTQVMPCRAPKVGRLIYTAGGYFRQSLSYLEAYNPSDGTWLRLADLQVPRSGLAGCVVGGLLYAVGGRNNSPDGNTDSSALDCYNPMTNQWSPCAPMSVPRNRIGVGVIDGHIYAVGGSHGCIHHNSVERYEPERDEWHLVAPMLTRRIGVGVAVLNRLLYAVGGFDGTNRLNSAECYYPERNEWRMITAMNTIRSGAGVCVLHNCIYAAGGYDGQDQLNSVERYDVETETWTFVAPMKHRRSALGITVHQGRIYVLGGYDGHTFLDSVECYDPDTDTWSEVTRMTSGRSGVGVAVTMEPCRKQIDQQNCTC
Sequence (Q16236 whole entry, looked up, the tested form may be a part): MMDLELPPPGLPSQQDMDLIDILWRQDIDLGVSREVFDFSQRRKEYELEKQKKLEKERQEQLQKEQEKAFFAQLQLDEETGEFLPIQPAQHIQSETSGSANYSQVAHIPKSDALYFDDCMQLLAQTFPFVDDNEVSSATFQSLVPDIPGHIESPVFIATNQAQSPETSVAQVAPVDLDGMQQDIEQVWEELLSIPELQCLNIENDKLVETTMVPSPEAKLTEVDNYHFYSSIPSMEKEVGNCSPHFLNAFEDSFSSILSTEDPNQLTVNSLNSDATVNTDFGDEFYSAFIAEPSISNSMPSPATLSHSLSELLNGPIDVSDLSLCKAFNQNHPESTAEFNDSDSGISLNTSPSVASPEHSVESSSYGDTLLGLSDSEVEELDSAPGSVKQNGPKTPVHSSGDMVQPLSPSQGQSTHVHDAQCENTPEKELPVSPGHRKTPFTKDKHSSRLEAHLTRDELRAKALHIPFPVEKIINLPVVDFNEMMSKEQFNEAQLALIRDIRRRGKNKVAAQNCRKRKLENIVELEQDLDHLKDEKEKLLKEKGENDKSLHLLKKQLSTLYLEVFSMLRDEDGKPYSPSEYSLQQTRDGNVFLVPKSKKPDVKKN

Activity change, negative = inhibition, inactive:
CCCCC1OC23CCCCC2C(C#N)(C(=N)O3)C1(C#N)C#N (stereo not drawn) -15%
Oc1[nH]c2ccccc2c1N=Nc1ccccc1 -5.01%
Cc1cccc(NS(=O)(=O)c2ccc(C)c(C(=O)NCC(c3ccccc3)N(C)C)c2)c1 (stereo not drawn) 11%
O=c1ccc2cc3c4c(c2o1)CCCN4CCC3 -45.4%
NC(=O)CC(NC(=O)Cc1cccc2ccccc12)c1ccc(NCc2ccccc2)c([N+](=O)[O-])c1 (stereo not drawn) -0.628%
O=C1c2ccccc2-c2onc3ccc(N4CCCC4)c1c23 10.2%
O=C(CCc1ccccc1)NNc1ccc(F)cc1 2.16%
COc1cc(CO)ccc1Oc1nc2ccccc2n2cnnc12 -3.41%
Cc1ccc(C2C3CN(C(C)C)CC=C3C(C#N)=C(N)C2(C#N)C#N)cc1 (stereo not drawn) -9.88%
C=CCn1c(=O)/c(=C\c2ccsc2)s/c1=C(/C#N)C(=O)NCCN1CCOCC1 -4.59%
Oc1[nH]c2ccccc2c1N=Nc1ccccc1F 396%
CCOC(=O)N1CCN(Cc2ccccc2Cl)CC1 -11.2%
CCOc1ccc(NC(=O)COC(=O)CCN2C(=O)C3CC=CCC3C2=O)cc1OCC (stereo not drawn) -10.6%
O=C(COC(=O)c1ccc([N+](=O)[O-])s1)Nc1cccc(S(=O)(=O)NC2=NCCCCC2)c1 -14.6%
Cc1ccccc1OCCC(=O)Nc1cc(S(=O)(=O)N2CCCCC2)ccc1N1CCN(C)CC1 2.61%
COc1ccc(N=Nc2nc3ccc(Br)cc3n2C)cc1 -21.9%
CC(=O)C1C(c2ccc(F)cc2)c2c(noc2C)CC1(C)O (stereo not drawn) -4.11%
CC1OC2(C)OC(=N)C1(C#N)C(C#N)(C#N)C2c1ccccc1 (stereo not drawn) -11.3%
O=C(Cc1ccc(S(=O)(=O)N2CCOCC2)s1)Nc1nc2c(s1)CCCC2 1.26%
N#CCCN(CCC#N)C(=O)C1c2ccccc2Oc2ccccc21 0.566%
N=c1c(C(=O)NCc2ccc(F)cc2)cc2c(=O)n3ccccc3nc2n1Cc1cccnc1 -11.4%
CCOc1cccc(C2C(C(=O)c3ccc(C)o3)=C(O)C(=O)N2c2nccs2)c1 (stereo not drawn) -21.9%
CCCCNC(=S)Nc1ccc(OC)nc1 -10.8%
CNS(=O)(=O)c1ccc2c3c(cccc13)C(=O)N2C -7.61%
OC(CCN1CCC2(CC1)OCCO2)C(F)(F)F (stereo not drawn) -14%
Cc1cc(=O)c2c([nH]1)c(C)cc1[nH]c(C)c(C)c12 -9.52%
CCCCN(C(=O)CC1CCCCC1)c1c(N)n(CC(C)C)c(=O)[nH]c1=O -8.63%
CCOCCCn1c(=NC(=O)c2cccs2)c(C#N)cc2c(=O)n3ccccc3nc21 -14.5%
C=CCn1c(O)c(CN2CCOCC2)c(C)c(C#N)c1=O -13.2%
O=C(/C=C/c1ccccc1Cl)NCCCn1ccnc1 -9.01%
O=[N+]([O-])c1cc(C(F)(F)F)ccc1NC1CCN(Cc2ccccc2)CC1 -6.35%
CCN1CC=C2C(C#N)=C(N)C(C#N)(C#N)C(CCc3ccccc3)C2C1 (stereo not drawn) 5.09%
CC1=CC(=C2N=C(c3ccccc3)OC2=O)C=C(C)O1 107%
Cc1ccc(-n2nnnc2SCC(=O)c2c(N)n(C3CC3)c(=O)[nH]c2=O)cc1 3.48%
COc1ccc(OC)c(C(=O)c2coc3ccc(O)c(CN(C)C)c23)c1 -6.21%
Cc1ccc(C(=O)NNC(=O)c2n[nH]c(=O)c3ccccc23)cc1C -2.74%
COCCCN1C(=O)c2ccc(C(=O)Nc3ccc(C)cc3C)cc2C1=O -4.5%
C=CCOc1ccc(CNc2ccc(NC(=O)CC(C)C)cc2)cc1OC -7.58%
